Measurements published in PubChem BioAssay AID504333 (National Center for Advancing Translational Sciences (NCATS), 2011).
Hit rate of the full screen: of about 360,000 compounds, about 16,000 (4.4%) were called active. Not shown: some 9% with an inconclusive outcome. The full list was thinned out, with actives kept by preference. A number with no mark means an inactive call. Calls follow the shape of the dose curve; as a rule, active = well fitted inhibition curve with a large enough effect; inconclusive = small, poorly fitted or top-dose-only effect; inactive = no such curve, though single readings can be large or run the other way.

Target: Bromodomain adjacent to zinc finger domain protein 2B (Homo sapiens) (UniProt Q9UIF8)
Sequence (Q9UIF8 whole entry, looked up, the tested form may be a part): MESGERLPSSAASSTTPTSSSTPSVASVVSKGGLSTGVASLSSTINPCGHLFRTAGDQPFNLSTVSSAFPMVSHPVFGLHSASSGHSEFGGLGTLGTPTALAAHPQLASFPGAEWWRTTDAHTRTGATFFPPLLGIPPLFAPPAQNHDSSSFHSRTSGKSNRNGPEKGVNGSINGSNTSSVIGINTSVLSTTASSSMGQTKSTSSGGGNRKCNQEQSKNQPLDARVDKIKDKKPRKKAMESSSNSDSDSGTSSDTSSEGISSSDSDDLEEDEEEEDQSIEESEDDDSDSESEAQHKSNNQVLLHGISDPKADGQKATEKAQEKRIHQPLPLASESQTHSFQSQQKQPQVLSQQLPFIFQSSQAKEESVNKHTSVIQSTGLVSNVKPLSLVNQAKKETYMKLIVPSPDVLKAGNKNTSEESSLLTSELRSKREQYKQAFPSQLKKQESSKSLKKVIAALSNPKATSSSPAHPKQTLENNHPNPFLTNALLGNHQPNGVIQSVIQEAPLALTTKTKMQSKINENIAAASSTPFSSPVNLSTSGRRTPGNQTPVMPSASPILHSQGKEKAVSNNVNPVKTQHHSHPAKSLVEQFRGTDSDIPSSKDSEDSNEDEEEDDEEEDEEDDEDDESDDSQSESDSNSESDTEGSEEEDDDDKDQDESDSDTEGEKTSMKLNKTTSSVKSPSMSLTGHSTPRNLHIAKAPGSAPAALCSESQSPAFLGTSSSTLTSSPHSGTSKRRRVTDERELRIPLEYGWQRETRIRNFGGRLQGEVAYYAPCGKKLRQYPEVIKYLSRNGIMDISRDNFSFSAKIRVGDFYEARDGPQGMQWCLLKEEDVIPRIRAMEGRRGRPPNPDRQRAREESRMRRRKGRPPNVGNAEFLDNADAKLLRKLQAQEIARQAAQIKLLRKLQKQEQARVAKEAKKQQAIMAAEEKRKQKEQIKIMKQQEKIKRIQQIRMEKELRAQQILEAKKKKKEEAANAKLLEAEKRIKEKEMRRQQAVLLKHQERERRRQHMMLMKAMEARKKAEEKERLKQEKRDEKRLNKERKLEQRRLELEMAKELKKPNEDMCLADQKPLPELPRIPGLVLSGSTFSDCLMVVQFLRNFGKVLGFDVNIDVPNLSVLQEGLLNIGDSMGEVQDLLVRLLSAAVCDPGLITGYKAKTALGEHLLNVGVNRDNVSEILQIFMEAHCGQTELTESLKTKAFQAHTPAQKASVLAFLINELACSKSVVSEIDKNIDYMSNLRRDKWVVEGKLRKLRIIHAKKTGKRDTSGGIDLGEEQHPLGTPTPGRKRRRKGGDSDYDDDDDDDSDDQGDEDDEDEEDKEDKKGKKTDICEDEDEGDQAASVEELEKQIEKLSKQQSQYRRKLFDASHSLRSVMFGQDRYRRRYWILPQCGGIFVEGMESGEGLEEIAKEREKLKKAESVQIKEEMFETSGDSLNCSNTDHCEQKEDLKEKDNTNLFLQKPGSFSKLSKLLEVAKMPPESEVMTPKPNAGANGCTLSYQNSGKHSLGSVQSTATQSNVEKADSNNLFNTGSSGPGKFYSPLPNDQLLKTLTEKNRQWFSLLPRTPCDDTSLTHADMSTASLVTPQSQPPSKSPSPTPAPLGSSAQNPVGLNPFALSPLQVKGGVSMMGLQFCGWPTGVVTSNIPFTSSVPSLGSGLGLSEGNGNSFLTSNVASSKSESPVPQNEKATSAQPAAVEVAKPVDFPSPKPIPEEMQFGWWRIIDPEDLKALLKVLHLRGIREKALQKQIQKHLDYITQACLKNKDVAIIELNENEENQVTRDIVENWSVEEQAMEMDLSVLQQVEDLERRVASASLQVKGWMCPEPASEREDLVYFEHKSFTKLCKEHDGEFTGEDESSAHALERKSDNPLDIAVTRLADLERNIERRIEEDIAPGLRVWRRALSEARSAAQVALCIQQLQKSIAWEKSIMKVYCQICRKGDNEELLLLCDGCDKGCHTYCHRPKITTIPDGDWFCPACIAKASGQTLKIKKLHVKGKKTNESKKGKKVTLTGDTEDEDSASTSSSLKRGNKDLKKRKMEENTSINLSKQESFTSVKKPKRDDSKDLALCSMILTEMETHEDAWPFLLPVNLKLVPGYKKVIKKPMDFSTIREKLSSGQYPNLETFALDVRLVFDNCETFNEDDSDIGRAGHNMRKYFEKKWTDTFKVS
Assay: qHTS Assay for Inhibitors of BAZ2B; also: nearly all actives have a fitted effect of over 60% in size
Conditions: AlphaScreen BAZ2B-H3K14Ac peptide displacement; series mostly up to 114 µM; activity change, negative = inhibition: at the top concentration
In short: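 Inhibition is scored as reduced AlphaScreen emission. The BAZ2B/b-H3(5-23)K14Ac complex (50 nM each) in PBS pH 7.4, 0.01% Tween-20 meets compound (up to 110 uM) for 30 min at RT before bead addition.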
% is scaled to controls: 0 for no effect and ±100 for the full control effect; potency is read from the fitted curve at half-maximal effect.

Structure (SMILES) | activity change, negative = inhibition | Potency
CS(=O)(=O)C1=NN2C(=N)/C(=C\c3ccc(OCCOc4ccccc4)cc3)C(=O)N=C2S1 |  | 50.1 µM (active)
COc1cc(NC(=O)c2noc3c2CSc2ccccc2-3)cc(OC)c1OC | -8.66% | 
O=C(CSc1oc(-c2ccco2)nc1S(=O)(=O)c1ccc(Cl)cc1)c1ccccc1 | 15.2% | 
C/C=C(/C)C(=O)Nc1cccc(C2=NOC3(C2)C[C@@H](C(N)=O)N(C(=O)C2(C)CC2)C3)c1 (stereo partly specified) | 5.04% | 
CCOc1ccc2[nH]c(C(=O)N/N=C/c3cccc(OC)c3OC)cc2c1 | -3.47% | 
O=C(NCc1ccc(Cl)cc1)c1cc2c(nc3sccn32)s1 | -21.6% | 
COc1ccc(NC(=O)c2sc3nc[nH]c(=O)c3c2C)cc1 | -19.2% | 
CCCCc1nn2c(=O)cc(COC(=O)c3ccccc3NC(=O)C(C)(C)C)nc2s1 | 1.02% | 
COc1ccc2c(c1)c(N1CCCC1=O)c(C(=O)Nc1ccc(OC)c(Cl)c1)n2C | -34.8% | 
CC(=O)c1cc(C#N)c(SCC(=O)C(C)(C)C)nc1C | -24.6% | 
CCOC(=O)C1CCCN(C(=O)c2ccc(-n3ccc4ccccc43)s2)C1 (stereo unspecified) | 50% | 
COc1ccc(C(=O)Nc2onc3c2CCCC3)cc1 | -3.98% | 
COc1ccc(N2CCN(c3ccc([N+](=O)[O-])nc3)CC2)cc1 | 11.5% | 
CC1CN(CCOc2ccccc2[N+](=O)[O-])CC(C)O1 (stereo unspecified) |  | 25.1 µM (active)
CCOC(=O)c1c(C)[nH]c(C)c1S(=O)(=O)NCC(=O)NCc1cccc(C)c1 | -11.8% | 
CSc1ccc(/C=N/N2CCN(Cc3ccccc3Cl)CC2)cc1 |  | 25.1 µM (active)
COc1ccc(OCCCn2c(C)nc3cc(C)c(C)cc32)cc1 | -28.9% | 
Cc1cccc(OCCSc2nc3ccc(NC(=O)COc4ccccc4C)cc3s2)c1 | -0.749% | 
O=C(CCN1C(=O)/C(=C/c2cccs2)SC1=S)NNC(=O)c1cccc(O)c1 | -6.89% | 
Cc1ccc2nc(COc3ccccc3NC(=O)Nc3ccc(F)c(Cl)c3)cc(=O)n2c1 | 0.153% | 
Cc1ccc2ncc(C(=O)Nc3ccc(OC(F)(F)F)cc3)c(=O)n2c1 | 2.09% | 
CCOc1ccc(CNC(=O)c2ccc3nc(CC)c(CC)nc3c2)cc1OC | -2.35% | 
O=S(=O)(NCc1ccccn1)c1ccc(F)cc1 | -2.51% | 

Structure (SMILES) | activity change, negative = inhibition | Potency
COc1ccc(-c2oc3ncn(Cc4ccco4)c(=N)c3c2-c2ccc(OC)cc2)cc1 |  | 28.2 µM (active)
Cc1cccc(NC(=O)CSc2nnc(CNC(=O)c3cccc(C)c3)n2-c2ccccc2)c1 | -15.6% | 
Cc1ccc(CS(=O)(=O)c2ncc(Cl)c(C(=O)Nc3nnc(C)s3)n2)cc1 | -35.7% | 
CC(=O)c1c(C)[nH]c(=S)c(C#N)c1-c1ccc(F)cc1 |  | 79.4 µM (active)
COc1cccc2sc(NNC(=O)c3nc4ccccc4s3)nc12 |  | 35.5 µM (active)
Cc1nnc(NC(=O)CSc2nccn2-c2cccc(C)c2C)s1 | -29.9% | 
CCOc1ccc(C2CC(=O)c3c([nH]c(C(=O)OCc4ccccc4)c3C)C2)cc1 (stereo unspecified) | -5.29% | 
CCC(=C/c1sc2ccc3ccccc3c2[n+]1C)/C=C1\Sc2ccc3ccccc3c2N1C |  | 50.1 µM (active)
Cc1cc(F)ccc1NC(=S)NCCc1ccccc1 | -10.7% | 
N[C@@H](Cc1ccccc1)C(=O)N1CCOCC1 | -4.8% | 
Cc1ccc(Cc2nc3ccccc3nc2SCC(=O)Nc2cccc(C(F)(F)F)c2)cc1 | -2.14% | 
O=[N+]([O-])c1cc(Cl)cc(/C=N/NC(=S)Nc2cc(S(=O)(=O)N3CCOCC3)ccc2Cl)c1O |  | 1.78 µM (active)
O=C(CCSCc1ccccc1F)N1CCN(c2ccc(Cl)cc2)CC1 | 1.82% | 
Cc1cccc(C)c1NC(=O)CSc1ccc([N+](=O)[O-])cn1 | -6.12% | 
COc1ccc(OCCn2cc(C(=O)C3CCCCC3)c3ccccc32)cc1 | 15.3% [at 57.1 µM] | 
CCN(CC)c1ccc(/C=N/NC(=O)c2cnccn2)c(O)c1 | -7.91% | 
CCCCNC(=O)C1CCCN(c2nnc(C)c3c(C)n(-c4ccc(Cl)cc4)nc23)C1 (stereo unspecified) | -11.8% | 
N#Cc1ccsc1NC(=O)CN1CCN(S(=O)(=O)c2cc(Cl)ccc2Cl)CC1 | -11.6% | 
CCCC(=O)Nc1ccc2oc(-c3ccc(O)c(Br)c3)nc2c1 | 2.4% | 
O=C(CC(=O)N/N=C\c1ccc(F)cc1)NCCc1ccccc1 | 5.67% | 
C[n+]1ccc(/C=C/c2c[nH]c3ccccc23)cc1 |  | 44.7 µM (active)
Cc1nc2ccn(Cc3cccnc3)c(=O)c2cc1C(=O)N1CCN(c2ccccc2F)CC1 | -10.5% | 
Cc1ccc2nc(CN3CCN(S(=O)(=O)c4ccc(C)c(C)c4)CC3)oc2c1 | -10.3% | 
